From PubChem BioAssay come the findings set out here.

Calls of active or inactive are those of the source.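 Rule for the calls: active = Her2 level under about 52% in both replicate screens, with viability over 70% of control (limit read from the data); inconclusive = Her2 under the limit in one screen only, or viability under 70%; inactive = Her2 level above the set limit.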

Receptor tyrosine-protein kinase erbB-2 (Homo sapiens), sequence (P04626 whole entry, looked up): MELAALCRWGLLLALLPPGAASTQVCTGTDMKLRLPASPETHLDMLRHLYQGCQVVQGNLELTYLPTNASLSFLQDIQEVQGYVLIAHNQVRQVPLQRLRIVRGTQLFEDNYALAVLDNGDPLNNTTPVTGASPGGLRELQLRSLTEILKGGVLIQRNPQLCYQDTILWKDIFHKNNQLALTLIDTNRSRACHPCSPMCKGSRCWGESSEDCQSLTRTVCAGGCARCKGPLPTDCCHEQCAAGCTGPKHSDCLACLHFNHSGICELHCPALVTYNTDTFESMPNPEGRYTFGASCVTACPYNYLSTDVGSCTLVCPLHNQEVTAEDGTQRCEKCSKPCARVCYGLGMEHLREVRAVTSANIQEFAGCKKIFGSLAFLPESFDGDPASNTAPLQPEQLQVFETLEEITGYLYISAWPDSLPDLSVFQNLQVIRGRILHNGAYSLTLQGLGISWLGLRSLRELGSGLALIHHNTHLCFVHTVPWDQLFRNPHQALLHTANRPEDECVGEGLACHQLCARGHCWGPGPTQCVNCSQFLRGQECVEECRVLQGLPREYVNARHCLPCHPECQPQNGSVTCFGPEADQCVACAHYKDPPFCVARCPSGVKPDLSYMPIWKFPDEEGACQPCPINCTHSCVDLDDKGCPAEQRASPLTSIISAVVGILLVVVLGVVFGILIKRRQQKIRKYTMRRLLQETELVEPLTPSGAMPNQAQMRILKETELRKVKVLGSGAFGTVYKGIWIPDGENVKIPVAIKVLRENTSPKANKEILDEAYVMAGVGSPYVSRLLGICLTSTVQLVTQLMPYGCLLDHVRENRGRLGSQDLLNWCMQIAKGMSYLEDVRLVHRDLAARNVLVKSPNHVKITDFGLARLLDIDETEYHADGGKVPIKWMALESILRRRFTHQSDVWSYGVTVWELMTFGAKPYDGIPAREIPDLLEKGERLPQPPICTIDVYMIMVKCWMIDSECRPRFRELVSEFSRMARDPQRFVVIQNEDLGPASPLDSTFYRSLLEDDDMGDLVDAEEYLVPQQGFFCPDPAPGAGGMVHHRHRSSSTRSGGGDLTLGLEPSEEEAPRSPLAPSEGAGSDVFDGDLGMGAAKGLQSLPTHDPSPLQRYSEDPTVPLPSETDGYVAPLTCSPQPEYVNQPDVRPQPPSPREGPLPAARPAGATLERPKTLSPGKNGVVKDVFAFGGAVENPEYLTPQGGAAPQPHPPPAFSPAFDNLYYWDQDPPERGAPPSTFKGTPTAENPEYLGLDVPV

Test system in one experiment: not listed separately
Nature of the experiment: reducers of endogenous Her2 protein level, primary screen, SKBR3 breast tumor cells, AlphaScreen, ATP viability (AID 461).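 For Her2 level: lower value means less Her2 protein in the cells.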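 For viability: percent of carrier control wells set as 100% viability.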 As to conditions: 18-24 h, measured here: SKBR3 viability, ATP luminescence, at 10 µM. In general terms: Bead proximity is the source of the signal in Alpha formats.
As a reminder, the viability is a read-out of living cells in per cent, often relative to untreated cells. Turning to `CN(C)c1ccc(NC(=O)Cn2cc3c(n2)CCCC3)cc1`, the viability stood at 77.5%.
Take `Cc1nc2ccccc2c2oc(C(=O)NCC3COc4ccccc4O3)cc12` (stereo unspecified): the viability worked out at 103%.
The same measure, in the same setting: then `O=C(CS(=O)(=O)c1cn(Cc2ccc(F)cc2)c2ccccc12)N1CCCCC1`, with 92%.
Still for that read-out and setting: then `Cc1ccc(C2c3c(oc4ccccc4c3=O)C(=O)N2c2nnc(C(C)C)s2)o1` (stereo unspecified), with 84%.
For the compound `Cc1cc(C)c2c(=O)n(CC(=O)NCCCN3CCN(c4ccccc4F)CC3)sc2n1`, the viability is 107%.
Same read-out and setting: then `COc1ccccc1S(=O)(=O)Cc1ccc(C(=O)NCCN2CCCCCC2)o1`, with 71%; and `COc1ccc(C2C(C(=O)Nc3cccnc3)=C(C)Nc3nc(-c4cccs4)nn32)cc1OC` (stereo unspecified), with 59%; and `OC1(c2cccc(C(F)(F)F)c2)CCN(c2ccc(-c3ccccc3)nn2)CC1`, with 71.5%.
The same measure, in the same setting: then `CCOC(=O)CSC1=C(C#N)C(c2ccc(C)o2)CC(=O)N1` (stereo unspecified), with 98.5%; and `Cc1ccccc1Cn1nc(C)c(NC(=O)c2noc3c2CCc2ccccc2-3)c1C`, with 126%; and `C/C=C/COC(=O)c1[nH]c2c(c1C)C(=O)CC(c1ccco1)C2` (stereo unspecified), with 80.5%.
As to `Cc1ccc2nc(NC(=O)Cn3cc4c(n3)CCCCC4)sc2c1`, the viability was 91.5%.
The same measure, in the same setting: the value for `Cn1c(=O)oc2cc(S(=O)(=O)N3CCN(c4ccccn4)CC3)ccc21` was 88.5%; that for `CCOc1ccccc1NC(=O)C1CCCN(S(=O)(=O)c2cccc3cccnc23)C1` (stereo unspecified) was 108%; that for `O=C(Nc1nc(-c2ccncc2)cs1)C1COc2ccccc2O1` (stereo unspecified) was 83.5%.
In the case of `C/C=C/COC(=O)c1[nH]c2c(c1C)C(=O)CC(c1ccc(N(C)C)cc1)C2` (stereo unspecified), the viability was 92%.
With `Cc1ccc(C)c(N2CCN(CCCNC(=O)Cn3cc4c(n3)CCC(C)C4)CC2)c1` (stereo unspecified), the viability is 90.5%.
For the compound `CCOC(=O)c1ccc(N=c2sc(C(=O)OC)cc(=O)n2Cc2ccco2)cc1`, the viability was found to be 110%.
For `Cc1ccccc1-c1nc(CN2CCC(C(=O)NC3CCN(Cc4ccccc4)CC3)CC2)c(C)o1`, the viability amounted to 91%.
The same measure, in the same setting: then `CC(=O)n1cc(-c2ccncc2)c2ccccc21`, with 94%.
In the case of `C/C=C/CSc1nc2c(c(=O)[nH]c(=O)n2C)n1Cc1ccc(C)cc1`, the viability turned out to be 102%.
With `O=C(NCCN1C(=O)C2C3C=CC(C3)C2C1=O)Nc1ccccn1` (stereo unspecified), the viability was 114%.
Turning to `CC1CCCCN1S(=O)(=O)c1ccc(NC(=O)c2cccs2)cc1` (stereo unspecified), the viability is 73.5%.
With `CCOc1ccc(N(CC(=O)Nc2cccc(OC)c2)S(=O)(=O)c2c(C)noc2C)cc1`, the viability turned out to be 91.5%.
In the case of `COc1cccc(-c2nc(CS(=O)(=O)CC(=O)Nc3cc(C)ccc3C)c(C)o2)c1`, the viability was 76%.
The same measure, in the same setting: then `Cc1cc(=O)oc2c1ccc1oc(/C(=N/O)c3ccccc3)c(C)c12`, with 84%; and `Cc1cc(/C=N/n2cnnc2)c(C)n1-c1cccc(Cl)c1`, with 84%; and `Cc1cc(C)c2c(=O)n(CC(=O)NCCCN3CCOCC3)sc2n1`, with 98%.

Another experiment addresses Receptor tyrosine-protein kinase erbB-2 (Homo sapiens) (UniProt P04626). The description is as above. As to conditions: 18-24 h, at 10 µM, stronger effect = lower value.
Take `CN(C)c1ccc(NC(=O)Cn2cc3c(n2)CCCC3)cc1`: the Her2 level is 67% (inactive).
The same measure, in the same setting: the value for `Cc1nc2ccccc2c2oc(C(=O)NCC3COc4ccccc4O3)cc12` (stereo unspecified) was 58.5% (inactive); that for `O=C(CS(=O)(=O)c1cn(Cc2ccc(F)cc2)c2ccccc12)N1CCCCC1` was 88.5% (inactive).
Same read-out and setting: the value for `Cc1ccc(C2c3c(oc4ccccc4c3=O)C(=O)N2c2nnc(C(C)C)s2)o1` (stereo unspecified) was 61% (inactive); that for `Cc1cc(C)c2c(=O)n(CC(=O)NCCCN3CCN(c4ccccc4F)CC3)sc2n1` was 70.5% (inactive).
Regarding `COc1ccccc1S(=O)(=O)Cc1ccc(C(=O)NCCN2CCCCCC2)o1`, the Her2 level is 102% (inactive).
Turning to `COc1ccc(C2C(C(=O)Nc3cccnc3)=C(C)Nc3nc(-c4cccs4)nn32)cc1OC` (stereo unspecified), the Her2 level is 94.5% (inactive).
Consider `OC1(c2cccc(C(F)(F)F)c2)CCN(c2ccc(-c3ccccc3)nn2)CC1`, for which the Her2 level is 78.5% (inactive).
Same read-out and setting: then `CCOC(=O)CSC1=C(C#N)C(c2ccc(C)o2)CC(=O)N1` (stereo unspecified), with 83.5% (inactive).
On the same count and under the same terms, the value for `Cc1ccccc1Cn1nc(C)c(NC(=O)c2noc3c2CCc2ccccc2-3)c1C` was 61% (inactive); that for `C/C=C/COC(=O)c1[nH]c2c(c1C)C(=O)CC(c1ccco1)C2` (stereo unspecified) was 62% (inactive).
Same read-out and setting: the value for `Cc1ccc2nc(NC(=O)Cn3cc4c(n3)CCCCC4)sc2c1` was 106% (inactive); that for `Cn1c(=O)oc2cc(S(=O)(=O)N3CCN(c4ccccn4)CC3)ccc21` was 91.5% (inactive).
Regarding `CCOc1ccccc1NC(=O)C1CCCN(S(=O)(=O)c2cccc3cccnc23)C1` (stereo unspecified), the Her2 level was 94.5% (inactive).
In the case of `O=C(Nc1nc(-c2ccncc2)cs1)C1COc2ccccc2O1` (stereo unspecified), the Her2 level was 99.5% (inactive).
The same measure, in the same setting: then `C/C=C/COC(=O)c1[nH]c2c(c1C)C(=O)CC(c1ccc(N(C)C)cc1)C2` (stereo unspecified), with 94% (inactive); and `Cc1ccc(C)c(N2CCN(CCCNC(=O)Cn3cc4c(n3)CCC(C)C4)CC2)c1` (stereo unspecified), with 78% (inactive); and `CCOC(=O)c1ccc(N=c2sc(C(=O)OC)cc(=O)n2Cc2ccco2)cc1`, with -1.5% (active).
As to `Cc1ccccc1-c1nc(CN2CCC(C(=O)NC3CCN(Cc4ccccc4)CC3)CC2)c(C)o1`, the Her2 level is 77.5% (inactive).
In the case of `CC(=O)n1cc(-c2ccncc2)c2ccccc21`, the Her2 level was 108% (inactive).
Same read-out and setting: then `C/C=C/CSc1nc2c(c(=O)[nH]c(=O)n2C)n1Cc1ccc(C)cc1`, with 98.5% (inactive); and `O=C(NCCN1C(=O)C2C3C=CC(C3)C2C1=O)Nc1ccccn1` (stereo unspecified), with 102% (inactive); and `CC1CCCCN1S(=O)(=O)c1ccc(NC(=O)c2cccs2)cc1` (stereo unspecified), with 83% (inactive).
In the case of `CCOc1ccc(N(CC(=O)Nc2cccc(OC)c2)S(=O)(=O)c2c(C)noc2C)cc1`, the Her2 level is 95% (inactive).
The same measure, in the same setting: the value for `COc1cccc(-c2nc(CS(=O)(=O)CC(=O)Nc3cc(C)ccc3C)c(C)o2)c1` was 86.5% (inactive); that for `Cc1cc(=O)oc2c1ccc1oc(/C(=N/O)c3ccccc3)c(C)c12` was 112% (inactive).
As for `Cc1cc(/C=N/n2cnnc2)c(C)n1-c1cccc(Cl)c1`, the Her2 level was 92% (inactive).
Same read-out and setting: then `Cc1cc(C)c2c(=O)n(CC(=O)NCCCN3CCOCC3)sc2n1`, with 89.5% (inactive).
